Only some compounds are listed: those with a hit (about 2.2% of all), similar ones and a draw of the others.
CRFBP-R2 block: CRF-BP/CRF-R2 complex antagonism | 350,000 tested, 0.59% active | HEK293 CRF-R2/CRF-BP, CRF-induced calcium fluorescence | inhibition, % at 11.8 µM;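 active means inhibition of the ligand-induced calcium signal above about 50% at the single tested concentration, limit read from the data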
CRFR2-BP ag: CRF-BP/CRF-R2 complex agonism; activation, % at 13.2 µM; 350,000 tested, 0.46% active; HEK293 CRF-R2/CRF-BP, calcium dye fluorescence (FLIPR); percent of saturating CRF peptide response;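 active means activation of at least 50%, plus an integration ratio under a set limit after plate pattern correction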;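 further: plate controls were neutral control wells without compound for no effect and CRF at EC100 for full effect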
Cardiac RTF inh: cardiac RTF calcium desensitization; P19429+P45379; IANBD-labeled cardiac RTF, Ca2+ fluorescence; inhibition, % at 7.15 µM; 340,000 tested, 0.12% active; AID 493244;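 active means inhibition above the mean inhibition of all tested compounds plus 3 SD, cut at about 17% in these data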;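 further: assay run at fixed EC70 calcium of 1.6 mM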
RTF Ca sens act: increases calcium sensitivity of human cardiac regulated thin filaments; P19429+P45379; IANBD-labeled TnC RTF fluorescence at EC20 calcium; 0% EC20 calcium, 100% full calcium; activation, % at 7.2 µM; 340,000 tested, 0.24% active; AID 493008;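 active means activation above the mean over all tested compounds plus 3 SD, cut at about 30% in these data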;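 further: rise in fluorescence read as greater calcium sensitivity of cardiac thin filaments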
Myeloid diff MLP: myeloid differentiation induction; calls only at 10 µM; 360,000 tested, 1% active; ER-HoxA9 myeloid progenitors, lysozyme-GFP differentiation, flow cytometry;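 active means normalized GFP-positive differentiation at or above the plate's own cutoff, the solvent-only control mean plus 3 SD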;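 further: cells exposed to compound for four days before flow analysis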
Starred values were filed as active, the others as inactive; i = inactive; nt = no result given; + = active, no number.

SMILES	CRFBP-R2 block	CRFR2-BP ag	Cardiac RTF inh	RTF Ca sens act	Myeloid diff MLP
CC1CCC(O)(C(C(=O)O)c2ccccc2)CC1 (stereo not drawn)	-15.3	-0.7	1.5	-0.8	i
COc1ccc(C(=O)c2coc3ccc(O)c(CN4CCCCC4)c23)cc1	8.7	-2.0	0.3	1.6	+
Cc1cccc(-n2c(SCC(=O)N3CC(=O)Nc4ccccc43)nc3ccccc3c2=O)c1C	55.4*	3.8	-1.6	-2.6	i
CC(C)NC(=O)N(C)C[C@H]1OCc2cnnn2CCCC(=O)N([C@H](C)CO)C[C@H]1C	-15.1	52.8*	nt	nt	i
COc1ccc(C(=O)NCCS(=O)(=O)N2CCCC2)cc1	-13.1	0.6	7.3	-1.4	nt
Cc1cc(Cl)ccc1OC(C)C(=O)Nc1ccccc1N1CCOCC1 (stereo not drawn)	-145.6	109.9*	3.4	0.0	i
O=C(c1ccco1)N1N=C(c2cccs2)CC1c1ccccc1O (stereo not drawn)	92.6*	-9.4	-1.3	0.3	i
O=C(O)C1C2C=CC(O2)C1C(=O)Nc1ccccc1C(F)(F)F (stereo not drawn)	57.8*	0.0	-13.7	9.2	i
CC(N)c1csc(NC(=O)c2cc(C(C)(C)C)nn2Cc2ccccc2)n1 (stereo not drawn)	nt	nt	nt	nt	i
O=C1CSC(=S)N1/N=C/c1cc(Br)c(O)c(Br)c1	-219.1	184.9*	-120.3	56.0*	i
O=C1Cc2cc(S(=O)(=O)N3CCN(c4ccc(C(=O)O)cc4)CC3)ccc2N1	nt	nt	nt	nt	i
Oc1cccc(-c2nc3c4c(ncn3n2)-c2ccccc2CC42CCCC2)c1	-68.9	1.4	5.8	-0.1	i
Cc1cc(C)n(C(C)CC(=O)N2CCc3ccccc32)n1 (stereo not drawn)	-9.4	-0.2	-6.7	3.9	i
CCN(C(=O)COC(=O)CNC(=O)c1ccc(Cl)cc1Cl)c1c(N)n(Cc2ccccc2)c(=O)[nH]c1=O	-41.9	8.1	5.8	-8.5	i
O=C(NCCCN1CCOCC1)/C(=C/c1ccco1)NC(=O)c1ccccc1	5.3	1.3	-5.2	-6.2	i
O=C(OCCOc1cccc(Cl)c1)c1ccc2ncsc2c1	-26.4	5.3	-8.8	-2.0	i
FC(F)(F)c1nnc2sc(-c3cccs3)nn12	52.0*	-0.8	5.0	2.3	i
O=C(NCc1ccccc1Br)c1cccc2c1C(=O)c1ccc(N3CCC(Cc4ccccc4)CC3)cc1S2(=O)=O	-34.5	60.6*	-2.4	5.5	+
COc1ccc(-c2csc3ncnc(Oc4cccc5ccc(C)nc45)c23)cc1	27.1	0.4	1.1	-4.5	i
O=C(O)/C=C/c1ccc2ccccc2n1	3.1	-0.7	-7.5	2.1	i
O=C(c1ccco1)N1N=C(C2CCCCC2)CC1(O)C(F)(F)F (stereo not drawn)	-10.4	-0.6	-0.1	-1.6	i
COc1ccc(C2CC(c3ccc(Cl)cc3)=NN2c2ccc(S(N)(=O)=O)cc2)cc1 (stereo not drawn)	3.5	2.8	-4.7	-6.1	i
CCN1C(=O)C(CC(=O)Nc2c(C)cccc2C)Nc2cc(S(=O)(=O)N(C)C)ccc21 (stereo not drawn)	-3.6	-3.2	2.4	-5.0	i
CC1(c2ccc(OC(F)F)cc2)NC(=O)N(CC(=O)c2ccc3c(c2)OCO3)C1=O (stereo not drawn)	-30.6	85.6*	-3.2	-7.8	i
Cc1ccsc1CN(C(=O)c1ccc([N+](=O)[O-])cc1)C1CCS(=O)(=O)C1 (stereo not drawn)	1.4	-1.0	-2.5	-4.6	nt
SMILES	CRFBP-R2 block	CRFR2-BP ag	Cardiac RTF inh	RTF Ca sens act	Myeloid diff MLP
Cc1cc(NCC2CCCCC2)nc2ccccc12	-24.8	3.8	3.3	-2.3	+
COc1ccc(C2=NN(C(=O)COC(=O)c3ccc(NC(=O)CC#N)cc3)C(c3ccco3)C2)cc1 (stereo not drawn)	7.1	4.3	-37.0	19.9	+
CCOC(=O)C1(C)CCCN1C(=O)c1cccc2ccccc12 (stereo not drawn)	nt	nt	nt	nt	i
Cc1cccc(-c2cnc(C(O)Cc3ccccc3)[nH]2)c1 (stereo not drawn)	nt	nt	nt	nt	i
Cc1ccc(C(C(=O)NC2CCCC2)N(Cc2cccs2)C(=O)c2csnn2)o1 (stereo not drawn)	4.0	-0.5	2.7	-1.9	i
C#CC[N+](C)(C)CC#Cc1ccccc1	4.5	3.1	-6.8	-4.9	+
COCCNC(=O)C1(C)CCCN(C(=O)c2ccc(N(C)C)cc2)C1 (stereo not drawn)	nt	nt	nt	nt	i
CC(C)(C)C(=O)c1c(N)[nH]c(C(=O)c2ccccc2)c1-c1ccc(Br)cc1	nt	nt	nt	nt	i
O=C(Nc1ccc(Cl)cc1Cl)c1ccc2c(=O)n3c(nc2c1)CCC3	4.1	29.4	1.7	-6.3	i
O=C1NC(=O)N(Cc2ccccc2)C1=O	4.6	-0.6	-1.3	-0.7	+
COC(=O)c1ccc(C2Nc3ccccc3NC3=C2C(=O)CC(C)(C)C3)cc1 (stereo not drawn)	-6.3	-0.4	-3.3	1.3	i
Cc1ccc(-c2nc(N/N=C/c3ccccc3[N+](=O)[O-])c3ccccc3n2)cc1	-33.1	0.8	-8.3	2.5	+
COc1cccc(NC(=O)CN(C)CC(=O)Nc2ccc3c(c2)OCO3)c1	-19.6	-3.2	-6.1	-4.2	i
CCOC(=O)C1CCCN(C(=O)C2c3ccccc3Oc3ccccc32)C1 (stereo not drawn)	10.7	2.6	-109.3	92.8*	i
COc1ccc(C(CNC(=O)c2ccc(-c3cccc(C(F)(F)F)c3)o2)N2CCOCC2)cc1 (stereo not drawn)	-71.1	28.8	-1.4	-17.6	i
Cc1c(C(=O)N2CCCCC2)c(S(=O)(=O)NCCc2ccccc2)c(C)n1C	-7.8	-0.3	-2.0	-3.0	i
Cc1cc(SCC(=O)c2ccc(Cl)cc2)nc(=O)[nH]1	81.1*	1.4	-12.8	-0.6	i
CCOC(=O)C1=C(C)N=c2sc(=Cc3cc(Cl)c(OCC(=O)O)c(Cl)c3)c(=O)n2C1c1cccc(OC)c1 (stereo not drawn)	nt	nt	nt	nt	+
O=C(O)c1ccc(N=C2c3ccccc3-c3ccccc32)cc1	-6.8	0.4	-3.9	-0.7	i
CN1CCOc2cc(S(=O)(=O)NCc3ccc(S(N)(=O)=O)cc3)ccc21	-1.8	-1.6	-3.6	2.0	i
O=c1oc2ccccc2nc1/C=C(\O)c1ccc(Br)cc1	-24.6	47.0	-5.5	-0.2	i

Screening data deposited in PubChem by several laboratories.
